Compound activity: PubChem BioAssay, several laboratories
BoNT A protease: inhibitors of Botulinum neurotoxin A light chain protease. multiplex microsphere protease substrate cleavage, flow cytometry. inhibition, % at 10 µM. 0.17% of 360,000 active; further: plate controls were buffer without enzyme for full effect and enzyme alone for no effect
BH1578 lux ind: inducers of Vibrio cholerae quorum light production without autoinducers; AID 588436; 0.16% of 350,000 active; V. cholerae BH1578 lux reporter, luminescence, 6 h; activation, % at 18.7 µM; in the data active means activation mostly above about 9.7%, no sharp cut-off; inconclusive means no clear call, values can overlap the other calls; inactive means mostly below about 3.7%
BoNT-F LC inh: blocks Botulinum neurotoxin F light chain protease | Multiplex microsphere protease cleavage assay, flow cytometry | inhibition, % at 10 µM | 0.22% of 360,000 active; in the data active means inhibition above about 35%, passing the limit was not always enough; inconclusive means no clear call, values can overlap the other calls; further: plate controls were buffer without enzyme for full effect and enzyme alone for no effect
BJeLR viability: BJeLR cell viability loss; inhibition, % (no concentration beside the values); BJeLR (HRASV12) viability, CellTiter-Glo ATP luminescence, 48 h; 0.17% of 300,000 active; in the data active means inhibition above about 50%; inconclusive means no clear call, values can overlap the other calls
Anthrax LF inh2: inhibitors of Bacillus anthracis lethal factor protease; P15917; multiplex microsphere protease cleavage assay, LF; inhibition, % at 10 µM; 0.12% of 360,000 active; AID 588501; further: plate controls were buffer without enzyme for full effect and enzyme alone for no effect
Autofluor counter: counter-screen for toxin protease inhibitors: compound fluorescence; compound autofluorescence counterscreen, microsphere flow cytometry; stronger effect = higher value; fluorescence intensity (no concentration beside the values); 3.1% of 360,000 active; AID 624483; in the data active means fluorescence intensity above about 16000; inconclusive means no clear call, values can overlap the other calls
Starred values were filed as active, the others as inactive; i = inactive; ? = inconclusive; · = not tested or not shown. Rows were chosen to be rich in hits. Some 3.7% of all compounds tested hit in one or more screens of this group. Unless noted, no stated cut-off is given here; in the data, active means inhibition above about 30%; inconclusive means no clear call, values can overlap the other calls; inactive means below that.

SMILES	BoNT A protease	BH1578 lux ind	BoNT-F LC inh	BJeLR viability	Anthrax LF inh2	Autofluor counter
CC1(C)CC(=O)C(C(C2=C(O)CC(C)(C)CC2=O)c2cccc(O)c2)C(=O)C1 (stereo not given)	?	1.4	-3.6	·	-1.7	20599*
Cn1c(O)c(/C=N/c2ncccn2)c(=O)n(C)c1=O	1.6	-1.8	4.0	9.7	3.9	21865*
CC1(C(=O)Nc2ccc(F)cc2F)CCN1C(=O)Cc1ccccc1 (stereo not given)	0.3	-1.6	-5.5	·	-0.6	2934
O=C(Cn1cccc1)N1CCc2ccccc21	-4.5	-1.7	-9.7	6.2	-3.9	17880*
O=C(Cn1ccc2ccccc2c1=O)Nc1ccc2c(c1)OCO2	-1.3	-0.4	-22.7	5.8	-1.5	4965
CC(C)c1ccc(S(=O)(=O)N2CCC(C(=O)N3CCN(c4cccc(Cl)c4)CC3)CC2)cc1	-1.3	i	-3.6	·	-4.1	4241
COc1ccc(S(=O)(=O)N2c3cc(Cl)ccc3Oc3nc4ccccc4nc32)cc1	1.4	-0.4	6.8	74.2*	0.3	3338
Cc1cccc(OC(=O)CN2C(=O)C3C4CCC(C4)C3C2=O)c1C (stereo not given)	0.6	-0.2	-2.6	-2.4	-0.2	23771*
CCOc1cc(CNCc2ccncc2)cc(Br)c1OCc1ccc(F)cc1	-1.1	-0.2	-12.4	3.0	-5.0	20403*
CCOC(=O)C(=O)Nc1ccccc1C(=O)OCC	-2.0	-0.1	-5.8	-1.8	-2.0	3848
CN(CC(=O)O/N=C(\N)c1cccc([N+](=O)[O-])c1)S(=O)(=O)c1ccccc1	-4.7	-1.5	-7.1	-16.0	-1.2	17118*
CC(C)Oc1ccccc1C1CC(=O)Nc2cc3c(cc21)OCCO3 (stereo not given)	-7.3	-0.3	-16.0	64.4*	?	?
O=C1CCC(C(=O)OCc2ccccc2)N1 (stereo not given)	-1.4	-0.1	-0.7	16.9	-0.1	24033*
Cn1cccc1Cc1nnc(SCC(=O)Nc2ccc3c(c2)OCCO3)n1-c1ccc(F)cc1	-0.2	-0.2	-5.4	-1.5	-4.7	5619
CC(Nn1cnnc1)c1cc(Cl)ccc1O (stereo not given)	0.0	-0.4	-4.0	-0.8	-0.1	3629
C/C=C/Cn1c(Br)nc2c1c(=O)[nH]c(=O)n2C	0.7	i	1.0	-7.1	-3.6	22506*
Cc1cccc(C)c1Cn1c(C)c(C(=O)NCCC#N)sc1=O	-0.7	i	-13.2	·	-4.7	3949
O=C(c1ccc(CS(=O)(=O)c2cccc(C(F)(F)F)c2)o1)N1CCN(c2ccccn2)CC1	?	-0.2	-3.7	-2.6	-0.4	23435*
CC1(C(=O)Nc2cccc3c2CCCC3)CCN1C(=O)c1cccc(F)c1 (stereo not given)	-0.4	0.3	-1.3	·	-7.4	3611
Fc1ccc(C2CC(c3ccco3)=NN2c2ccccc2)cc1 (stereo not given)	-0.3	i	-5.1	-5.8	-1.4	3720
CCCN1C(=O)/C(=C/c2ccc(N3CCCC3)c(C)c2)NC1=S	11.1	0.4	14.0	7.1	9.1	18761*
COc1ccc(C)cc1NC(=O)Nc1ccc(Br)cn1	4.8	i	10.1	0.9	1.0	18723*
Cc1ccccc1NC(=S)NC(=O)CCc1ccccc1	-0.6	i	-2.6	-3.9	4.2	19923*
CCCc1cc(C(=O)NNC(=S)NCc2ccccc2)cs1	1.5	-0.2	0.1	-5.0	-6.4	22370*
Cc1cc(C)cc(C(=O)O/N=C(\N)c2ccc(Br)cc2)c1	5.4	5.6	5.8	4.2	-12.4	20148*
SMILES	BoNT A protease	BH1578 lux ind	BoNT-F LC inh	BJeLR viability	Anthrax LF inh2	Autofluor counter
C=CCOc1cccn2c(N(C)C(=O)c3ccccc3F)c(CC)nc12	0.1	i	-1.0	·	0.8	3900
O=C(COC(=O)c1ccccc1NS(=O)(=O)c1cccs1)NC1CCCCC1	4.9	-0.5	45.1*	16.6	-0.2	2759
CN(C)CCNC(=O)c1cc(Br)ccc1Cl	-1.1	-0.2	-0.4	-9.6	-0.1	21132*
COc1ccc(C(=O)CSc2nnc(CCc3ccccc3)n2-c2ccccc2)cc1	-1.9	-0.4	-3.8	-2.0	-1.0	24111*
CC(=O)/C(=N/Nc1ccccc1)N1CCOCC1	1.5	0.0	2.9	-3.2	-1.9	22407*
COc1ccc(OCCOC(=O)CNC(=O)c2ccc(F)cc2)cc1	-0.4	-0.5	8.5	·	-1.3	3483
CCN(CC)c1nc(N)nc(NS(=O)(=O)c2ccc(Cl)cc2)n1	?	i	6.4	-6.9	2.1	19449*
COc1ccc(-c2nc3c(C)cc(Br)cn3c2Cc2ccc(C)cc2)cc1OC	2.6	·	4.2	·	0.5	5822
CCOC(=O)c1csc(-c2ccc(COC(=O)c3ccccc3)o2)n1	0.4	·	-0.1	·	-8.0	5821
CCOc1cc2[nH]c(=S)n(CCCOC)c(=O)c2cc1OCC	-0.4	-0.4	-9.7	-3.1	-3.8	8126
CCc1cc(C(=O)NNC(=S)Nc2cc(C)ccc2C)cs1	-0.9	2.1	1.3	-0.3	1.2	23483*
CCN(CC)C(=O)c1cc2cc(Br)ccc2oc1=O	?	-0.7	3.1	6.3	-8.8	22173*
COc1ccc(-c2cn3cccnc3n2)cc1NC(=O)c1ccc(Br)o1	-0.4	-0.2	-1.6	2.6	-1.6	20830*
COc1ccc(S(=O)(=O)NC(=O)C2(C)CCN2C(=O)Cc2cc(F)ccc2F)cc1 (stereo not given)	-0.3	-1.2	-5.1	·	-5.1	3804
COc1ccc(C(C)(O)c2nc(-c3ccncc3)cs2)cc1 (stereo not given)	-0.4	-0.3	-5.6	·	-9.2	3089
O=C1CCCc2c1nn(-c1ccccc1)[n+]2[O-]	9.9	0.5	9.6	-1.5	-15.9	18962*
O=C(CSc1ncccn1)NC(=O)NC1CCCC1	0.2	-0.5	1.6	·	-1.6	3468
CC(C)(C(=O)N1CCC1(C)C(=O)NS(=O)(=O)c1ccc(C#N)cc1)c1ccccc1 (stereo not given)	0.3	i	4.7	·	-4.7	3790
Oc1ccc(/C=C/c2nc(-c3ccccc3O)n(-c3ccccc3)n2)cc1	-2.3	-12.5	-4.3	4.4	-4.7	24194*
COCC(=O)Nc1ncc(S(=O)(=O)c2ccc([N+](=O)[O-])cc2)s1	-0.4	i	2.8	-5.0	0.4	4160
CCCCOCCCNC(=O)C[C@@H]1C[C@@]2(C(=O)OCC)CCCC=C2N(Cc2ccc(Cl)cc2Cl)C1=O	-2.3	·	-7.6	·	-17.1	4499
CC(=O)Nc1nonc1NC(=O)CSc1ccccn1	-0.3	-0.3	-5.6	8.3	-2.9	?
